# Laboratory results: the supplement of paper PMC7156485
# ± gives the standard deviation of the averaged measurements.
# Columns and labels:
# Settings in all cases: concentration: 10 µM; 24 h
# [1] = test system: HCC1569; experiment: cell number relative to DMSO (% of DMSO); higher = more cells (less growth inhibition / toxicity)
# Procedure, shortened: (§1)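 Using 384-well plates with 800 cells per well in RPMI plus 10% FBS, HCC1569 and TDF cells were exposed to compounds at 10 µM, in triplicate, for 24 h at 37 °C. Imaging of six fields per well at ×10 followed H1.0 and DAPI staining. The reported quantity, H1.0 nuclear intensity or cell number, is a median of replicates given as percent of the plate control, and HCC1569 values were smoothed for positional effects.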
# [2] = test system: TDF; experiment: as above
# Procedure, shortened: as §1
# [3] = test system: TDF; experiment: H1.0 immunofluorescence intensity relative to DMSO (% of DMSO); higher = stronger H1.0 induction, active = 120 or more
# Procedure, shortened: as §1
# [4] = test system: HCC1569; experiment: H1.0 immunofluorescence intensity relative to DMSO (% of DMSO); higher = stronger H1.0 induction, active = 140 or more
# Procedure, shortened: as §1
# 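Throughout, for H1.0 immunofluorescence intensity relative to DMSO: TDF is a line of transformed human dermal fibroblasts of mesenchymal origin.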
# 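Throughout, for cell number relative to DMSO: TDF denotes transformed human dermal fibroblasts of mesenchymal origin.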
Structure (SMILES),cell number [1],cell number [2],H1.0 immunofluorescence intensity [3],H1.0 immunofluorescence intensity [4]
Cn1c(-c2ccc3c(c2)OCO3)cc(=O)c2ccccc21 [Graveoline],103,99.8,101 (inactive),96.9 (inactive)
CC(C)OC(=O)CCCC=CCC1C(O)CC(O)C1CCC(O)CCc1ccccc1 (configuration not stated) [Latanoprost],103,108,86.7 (inactive),105 (inactive)
OCC1OC(n2cnc3c(NC4CCCC4)nc(Cl)nc32)C(O)C1O (configuration not stated) [2-Chloro-N6-cyclopentyladenosine],109,104,89.3 (inactive),80.9 (inactive)
CCC1(c2ccccc2)NC(=O)N(C)C1=O (configuration not stated) [Mephenytoin],100,109,98.5 (inactive),104 (inactive)
O=c1[nH]c2ccccc2n1CCN1CCN(c2cccc(C(F)(F)F)c2)CC1,103,111,95.8 (inactive),101 (inactive)
CC1(C)CC(=O)C2=C(C1)NC(=S)NC2c1cccc(O)c1 (configuration not stated),70.7,9.81,152 (active),118 (inactive)
CCCCCC(O)C=CC1C=CC(=O)C1CCCCCCC(=O)O (configuration not stated) [Prostaglandin A1],97 ± 5.2,98 ± 2.2,93.3 (inactive),93.8 (inactive)
CCCCCCCCCCCCCCCCCC(=O)OC(CC(=O)O)C[N+](C)(C)C.[Cl-] (racemic) [DL-Stearoylcarnitine chloride],101,84.3,136 (active),114 (inactive)
N=C(N)c1ccc(OCCCCCOc2ccc(C(=N)N)cc2)cc1 [Pentamidine],101,104,92.3 (inactive),113 (inactive)
O=C(NCCO[N+](=O)[O-])c1cccnc1 [Nicorandil],102,96.3,91.5 (inactive),107 (inactive)
Nc1ccn(C2OC(CO)C(O)C2O)c(=O)n1 (configuration not stated) [Cytarabine],79.6,51.3,105 (inactive),102 (inactive)
CCN(CC)CCNC(=O)c1c(C)[nH]c(C=C2C(=O)Nc3ccc(F)cc32)c1C [Sunitinib],92.1,58.7,106 (inactive),173 (active)
NS(=O)(=O)c1ccc(-n2nc(C(F)(F)F)cc2-c2ccc(Cl)cc2)cc1,90.5,104,90.5 (inactive),90.7 (inactive)
CCCCCCCCCCCCCCCCn1cc[n+](Cc2ccccc2)c1C.[I-],99.1,103,103 (inactive),106 (inactive)
O=C([O-])C=CC(O)c1ccc(Cl)cc1.[Na+] (configuration not stated),105,97.4,95.7 (inactive),92.9 (inactive)
CCC(NC(C)C)C(O)c1ccc(O)c(O)c1.CS(=O)(=O)O (configuration not stated) [Isotharine mesylate],103,112,92.8 (inactive),91.5 (inactive)
Nc1nc(=O)c2ncn(COCCO)c2[nH]1 [Acyclovir],98.8,104,90.2 (inactive),85.5 (inactive)
O=c1[nH]cc(F)c(=O)[nH]1 [5-Fluorouracil],81.345 ± 0.068,92.4 ± 4.8,97.7 (inactive),94.5 (inactive)
CC1COc2c(C3(N)CC3)c(F)cc3c(=O)c(C(=O)O)cn1c23 (configuration not stated) [Pazufloxacin],104,110,94.1 (inactive),104 (inactive)
"Oc1cc(O)c2c(c1)OC(c1ccc(O)c(O)c1)C(O)C2 (single isomer, unassigned; (+)) [(+)-Catechine]",102,105,91.8 (inactive),88.4 (inactive)
COc1ccccc1OCC(O)CO (configuration not stated) [Guaifenesin],102,102,98 (inactive),116 (inactive)
CCOC(=O)c1cnc2c(cnn2CC)c1NN=C(C)C.Cl [Etazolate hydrochloride],107,101,86.8 (inactive),99.5 (inactive)
CC(CS)C(=O)N1CCCC1C(=O)O (configuration not stated) [Captopril],98.4 ± 2.9,93.4 ± 4.1,97.6 (inactive),96.7 (inactive)
CC1(C)CCCC2(C)C1CCC1(C)OC(=O)CC12 [(3aR)-(+)-Sclaerolide],99,105,92.9 (inactive),84.9 (inactive)
CC(Cc1ccc(O)c(O)c1)(NN)C(=O)O.O (configuration not stated) [Carbidopa.H2O],103,107,99.8 (inactive),104 (inactive)
CC1=NS(=O)(=O)c2cc(Cl)ccc2N1 [Diazoxide],101.1 ± 0.59,111 ± 7.2,101 (inactive),101 (inactive)
CCCCNc1c(C(=O)OCC)c(C)nc2c1cnn2CC [Tracazolate],105,108,92.8 (inactive),107 (inactive)

Structure (SMILES),cell number [1],cell number [2],H1.0 immunofluorescence intensity [3],H1.0 immunofluorescence intensity [4]
CC=CCC=CCCC(=O)C1OC1C(N)=O (configuration not stated) [Cerulenin],92.6,91.5,97.8 (inactive),111 (inactive)
Nc1ncnc2n[nH]c(Nc3ccc(F)cc3)c12,95.7,102,90.1 (inactive),118 (inactive)
CC1=NC(=NNc2ccc(C(=O)[O-])cc2)C(COP(=O)([O-])[O-])=C(C=O)C1=O.[Na+].[Na+].[Na+],101,103,93.5 (inactive),103 (inactive)
CCCCCCCC/C=C\CCCCCCCC(=O)NCc1ccc(O)c(OC)c1 [(9Z)-N-(4-hydroxy-3-methoxybenzyl)-9-octadecenamide],40.4,91.5,95.2 (inactive),171 (active)
Cl.Clc1cccc(Cl)c1NC1=NCCN1 [Clonidine.HCl],103,100,84.7 (inactive),101 (inactive)
CS(=O)(=O)CCNCc1nc(-c2ccc3ncnc(Nc4ccc(OCc5cccc(F)c5)c(Cl)c4)c3c2)cs1.Cl.Cl,88.4,99.7,99.4 (inactive),136 (inactive)
Cc1cc(C(C)(C)C)c(O)c(C(C)(C)C)c1,99.4,105,90.4 (inactive),99 (inactive)
CN1C2CCCC1CC(NC(=O)c1nn(C)c3ccccc13)C2 (configuration not stated) [Granisetron],93.7,93.9,104 (inactive),102 (inactive)
"C=C1CCC(O)CC1=CC=C1CCCC2(C)C1CCC2C(C)CCC(O)C(C)(C)O [24(R),25-Dihydroxyvitamin D3]",105,98.9,101 (inactive),93.7 (inactive)
CC12CCC3c4ccc(O)cc4CCC3C1CC(O)C2O (configuration not stated) [Estriol],98.5,97.8,101 (inactive),113 (inactive)
CCCCCCCCCCCCCCCC(=O)NCCc1ccc(O)c(O)c1 [Palmitoyl dopamine],92.7,101,101 (inactive),105 (inactive)
CC(NC(=O)C(C#N)=Cc1ccc(O)c(O)c1)c1ccccc1 (configuration not stated) [Tyrphostin AG 835],87.3,87.3,75 (inactive),114 (inactive)
COc1ccc(-c2cnc3c(-c4ccsc4)cnn3c2)cc1 [VEGF Receptor 2 Kinase Inhibitor IV],94.9,95.5,89 (inactive),109 (inactive)
CS(=O)(=O)O.Cn1cc(C(F)(F)F)nc1-c1ccc(OCC(O)CNCCOc2ccc(O)c(C(N)=O)c2)cc1 (configuration not stated),97.2,92.5,94.5 (inactive),96.4 (inactive)
O=[N+]([O-])c1ccc(-c2nc(-c3ccc(F)cc3)c(-c3ccncc3)[nH]2)cc1,89.9,101,84.2 (inactive),139 (inactive)
CC(C)CCNC(C)C1CCC2C3CC=C4CC(O)CCC4(C)C3CCC12C (configuration not stated) [22-Azacholesterol],104,98.5,104 (inactive),110 (inactive)
COC(=O)C(=C1OC(=O)C(c2ccccc2)=C1O)c1ccccc1 [Vulpinic acid],98.5,95.3,89.4 (inactive),91.2 (inactive)
CCCCCCCCCCCCC(=O)O [Tridecanoic acid],105,92.9,107 (inactive),101 (inactive)
O=C(C=Cc1ccc(O)c(O)c1)OCCc1ccccc1 [Caffeic acid phenethyl ester],69.1,81,94.7 (inactive),108 (inactive)
"Cn1nc2c3c(cccc31)C(=O)c1ccccc1-2 [JNK Inhibitor,                    Negative Control]",102,95.3,90.4 (inactive),136 (inactive)
"CCN(NO)C1=CC(=O)C(=O)C=C1 [ET-3,4-dephostatin]",79.5,97.7,94.7 (inactive),151 (active)
COc1ccc(CCN(C)CCCC(C#N)(c2cc(OC)c(OC)c(OC)c2)C(C)C)cc1OC.Cl (racemic),96.5,109,89 (inactive),92.3 (inactive)
N[C@@H](Cc1ccc(F)cc1)C(=O)O [p-Fluoro-L-phenylalanine],104,102,93.4 (inactive),106 (inactive)
O=S(=O)(NCc1ccccn1)c1ccc(Br)c2ccccc12 [4-bromo-N-(2-pyridinylmethyl)-1-naphthalenesulfonamide],99.1,99.2,96.2 (inactive),107 (inactive)
CC(C)(C)C(=O)C(Oc1ccc(Cl)cc1)n1ccnc1 (configuration not stated) [Climbazole],99.5,98.7,92.2 (inactive),99.3 (inactive)
Cl.Cn1c(=O)c(Oc2ccc(F)cc2F)cc2cnc(NC3CCOCC3)nc21,99.9,99.2,89 (inactive),102 (inactive)
